Screening data (PubChem)
Most compounds without a hit are left out; they make up all but 21% or so of the library.
Cycloheximide cs: affects cycloheximide protein synthesis inhibition readout, counter-screen; AID 2314; hit rate 12% among 300,000; max response, %; cell reporter, cycloheximide protein synthesis inhibition counterscreen; in the data active = max response mostly above about 13%, no sharp cut-off; inactive = mostly below about 14%; note: read at 38.3 µM for the half of the compounds with a filed dose; 0% is about no effect
HCV inhibitor: inhibitors of hepatitis C virus infection | AID 651820 | hit rate 3.4% among 340,000 | Huh7.5.1 HCVcc-Cre infection, luciferase reporter, 44 h | Potency, µM (titrated, usually from 41.8 µM), for the others: at the top dose activity change, negative = inhibition, usual class: inhibitors; note: potency is the fitted concentration of half-maximal effect; % is set by controls: 0 for no effect and ±100 for the full control effect
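Seed cells (1,000/well) for 4 h; treat with compound and infect with HCVcc-Cre, moi about 0.5. Incubate 44 h, then detect luciferase activity.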
Pf growth 48h: inhibits P. falciparum growth in the first generation, 48 h. hit rate 5.9% among 310,000. Potency, µM (series often up to 28.7 µM), without a hit: at the top dose activity change, negative = inhibition, actives largely listed as inhibitors. AID 504832. P. falciparum luciferase growth in erythrocytes, 48 h; note: potency is the fitted concentration of half-maximal effect; % is set by controls: 0 for no effect and ±100 for the full control effect
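Compounds are pin-transferred into medium, infected erythrocytes (2% hematocrit, 0.1% parasitemia final) are added, and plates sit one parasite generation at 37 C in 5% CO2. Detection reagent is then added and luminescence measured.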
Shiga inhibitor: Shiga toxin inhibition; Vero cells, Shiga toxin protein synthesis inhibition reporter; inhibition, % at 38.7 µM; hit rate 9.2% among 290,000; in the data active = inhibition mostly above about 28%, no sharp cut-off; inactive = mostly below about 43%; note: 0% is about no effect
Pf growth 96h: P. falciparum growth inhibition at 96 hour, primary screen for plastid delayed-death inhibitors; P. falciparum luciferase reporter growth, 96 h; Potency, µM (doses to about 28.7 µM), for inactives: at the highest dose activity change, negative = inhibition, actives largely listed as inhibitors; hit rate 6.9% among 320,000; note: potency is the fitted concentration of half-maximal effect; % is set by controls: 0 for no effect and ±100 for the full control effect
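P. falciparum expressing integrated firefly luciferase, in erythrocytes at 2% hematocrit, 0.05% parasitemia, incubated with compounds 96 h at 37 C, 5% CO2. Growth inhibition read as loss of luminescence; two-generation exposure targets delayed-death apicoplast inhibitors.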
HCMV antiviral: inhibitors of human cytomegalovirus; activity change, negative = inhibition, % at 57.5 µM; AID 1259415; HFF cells, HCMV-luciferase reporter, 72 h; stronger effect = lower value; hit rate 4.5% among 410,000; in the data active = activity change below about -60%; inconclusive = no clear call, values can overlap the other calls; inactive = above about -39%; note: % is set by controls: 0 for no effect and ±100 for the full control effect
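Two compound doses tested in HFFs infected with HCMV-luciferase, MOI 1 PFU/cell, 72 h at 37C. Lysate luminescence read with OneGlo; data normalized against buffer-only and 10uM Salinomycin inhibitor controls.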
* marks the source's active call; other numbers are inactive results; ? = inconclusive; . = no result shown; + = active, no number. Unless noted, calls come from the whole dose curve; as a rule, active = well fitted inhibition curve with a large enough effect; inconclusive = small, poorly fitted or top-dose-only effect, or another doubt; inactive = no such curve, though single readings can be large or run the other way.

SMILES | Cycloheximide cs | HCV inhibitor | Pf growth 48h | Shiga inhibitor | Pf growth 96h | HCMV antiviral
Cc1oc2cc3oc(=O)c(CCC(=O)NCCN4CCOCC4)c(C)c3cc2c1C | 29* | 2% | -39% | 31* | 10µM* | 9
C[n+]1c2n(c3ccccc31)N=C(c1ccc(Cl)cc1)CS2 | 13 | ? | -23% | 18 | 17% | -96*
C=CCN=C1S/C(=C\c2ccc(Cl)cc2)C(=O)N1CC=C | 13 | -6% | ? | 49* | 12% | -84*
CN(CC1CCCO1)S(=O)(=O)c1ccc(C(=O)Nc2ccc3c(c2)OCO3)cc1 (centres undefined) | 2 | -13% | ? | -1 | ? | -7
CCN(c1ccc(OC)cc1)S(=O)(=O)c1nnc(NC(=O)CC(C)C)s1 | -7 | -7% | -16% | -3 | ? | ?
CC(=O)N1CCN(C(=O)CSc2cc(C)c(Br)cc2C)CC1 | 34* | . | 71% | 48* | 34% | -18
CCOc1cc(N2CCOCC2)c(OCC)cc1NC(=O)COC(=O)[C@@H]1CCCN1S(=O)(=O)c1ccccc1F | -3 | -27% | 8% | -14 | -4% | 15
O=S(=O)(c1ccc(F)cc1)N1CCN(C(=S)NC2CC2)CC1 | . | 2% | 2.6µM* | . | ? | 30
O=C(O)c1cccc(N2C(=O)C3CC=C(Cl)CC3C2=O)c1 (centres undefined) | -4 | 6% | . | -5 | 10µM* | -2
C=C(NC(=O)C(=C)NC(=O)c1csc(C2=N[C@@H]3c4csc(n4)[C@@H]4NC(=O)c5csc(n5)[C@@H]([C@](C)(O)[C@H](C)O)NC(=O)[C@@H]5CSC(=N5)/C(=C/C)NC(=O)[C@@H]([C@H](C)O)NC(=O)c5csc(n5)[C@]3(CC2)NC(=O)[C@@H](C)NC(=O)C(=C)NC(=O)[C@@H](C)NC(=O)[C@@H]([C@@H](C)CC)N[C@H]2C=Cc3c([C@H](C)O)cc(nc3[C@@H]2O)C(=O)O[C@H]4C)n1)C(N)=O | . | . | 5.7µM* | . | 4.1µM* | .
COc1ccccc1NC(=S)NNC(=O)c1nn(C)c(C)c1Br | 52* | 34% | 31% | 109* | 11% | -22
COC(=O)CSc1nc(N2CCOCC2)c2c(c1C#N)CC(C)(C)OC2 | 3 | -3% | 26% | -6 | 32% | 70
O=[N+]([O-])c1cc(F)c2cccnc2c1O | 2 | -24% | 0% | 19 | ? | 36
CN(C(=O)c1ccc(OC2CCN(S(=O)(=O)N(C)C)CC2)cc1)C1CCCCC1 | 11 | -3% | -14% | 27 | -6% | 58
Cc1nn(CCC(=O)NNC(=S)Nc2ccc(F)cc2)c(C)c1Br | -4 | 20% | 7% | -7 | -8% | 54
CN(C)c1ccc(-c2[nH][nH]c(=O)c2NC(=O)c2ccccn2)cc1 | . | . | . | . | . | -61*
Cc1ccc(O)c(NC(=O)c2noc(C(C)C)c2[N+](=O)[O-])c1 | 42* | 5% | -25% | 49 | ? | -16
CCOC(=O)COc1ccc(-c2nnn(CC(=O)Nc3ccccc3)n2)cc1 | . | . | . | . | . | -4
O=C(N/N=C/c1cc(Br)c(Br)o1)c1cc2ccccc2o1 | 1 | -26% | -23% | -21 | -11% | +
O=C(Nc1ccnn1C1CCN(C/C=C/c2ccccc2)CC1)C1CCCC1 | 6 | -2% | 13µM* | 13 | ? | ?
Clc1ccc2nc(SCc3nnc(-c4ccccc4)o3)[nH]c2c1 | -3 | 17% | 2% | 9 | 8% | -38
Nc1nc(NC2CC2)c2ncn([C@H]3C=C[C@@H](CO)C3)c2n1 | . | . | 60% | . | 45% | .
Cc1ccc(NC(=O)c2cnccn2)cc1 | 34* | ? | 376% | 72* | ? | -21
C(=N\Nc1ccccn1)/c1cccnc1 | 24* | 9% | 32% | . | ? | 29
COC(=O)[C@@]12C[C@@H](CC(=O)N3CCOCC3)C(=O)N(CCc3ccc(OC)c(OC)c3)C1=CCC(C)(C)C2 | . | . | . | . | . | -21
Cc1cc(C(=O)N2CCCC(CCC(=O)N3CCN(c4ccccn4)CC3)C2)c(C)o1 (centres undefined) | 1 | -18% | -26% | -5 | -8% | -27
COc1ccc(-c2nn(-c3ccccc3)cc2C(=O)O)cc1 | 5 | 11% | . | 7 | 5% | 24
